In the library only some 8.1% were active in any assay of this set; here they are far more common.
KB-3-1 cytotox = qHTS assay for MDR1-selective chemotherapeutics: Primary screen using the parental adenocarcinoma cell KB-3-1; 400,000 compounds, 1.4% hits; AID 1347075, 2019; KB-3-1 viability, CellTiter-Glo ATP luminescence, 72 h; Potency, µM (series often up to 46.1 µM), hits mostly cytotoxic; also: % is scaled to controls: 0 for no effect and ±100 for the full control effect; nearly all actives have a fitted effect of over 60% in size
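Luminescent ATP read-out (CellTiter-Glo) measures survival of drug-naive KB-3-1 cells after 72 h compound exposure at 37 °C. Titration series was screened from lowest to highest concentration, with DMSO vehicle plates as background controls.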
MCF10A rerep = A quantitative high throughput screen for small molecules that induce DNA re-replication in MCF 10a normal breast cells; MCF 10A DNA re-replication, Hoechst nuclear intensity, 48 h; Potency, µM (titrated, usually from 46.1 µM), for inactives: top-dose activity, positive = re-replication, actives largely listed as activators; 350,000 compounds, 2.9% hits; AID 624296, 2012; also: % of control where 0% means no effect; nearly all actives have a fitted effect of over 50% in size
KB-V1 MDR tox = qHTS assay for MDR1-selective chemotherapeutics: Primary screen using the drug-selected MDR subline cells KB-V1. Potency, µM (highest dose often 46.1 µM), usual class: cytotoxic. KB-V1 MDR cells viability, CellTiter-Glo, 72 h. 400,000 compounds, 3.4% hits; also: % is scaled to controls: 0 for no effect and ±100 for the full control effect; nearly all actives have a fitted effect of over 60% in size
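In this primary screen, KB-V1 cells overexpressing P-gp are incubated with library compounds (lowest to highest concentration) for 72 h at 37 degrees C before a luminescent ATP viability read.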
SW480 rereplic = A quantitative high throughput screen for small molecules that induce DNA re-replication in SW480 colon adenocarcinoma cells; SW480 DNA re-replication, Hoechst DNA content imaging, 48 h; Potency, µM (doses to about 46.1 µM), for inactives: at the highest dose re-replication activation, most hits filed as activators; 340,000 compounds, 1.8% hits; also: % of control where 0% means no effect; nearly all actives have a fitted effect of over 55% in size
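Hoechst fluorescence of nuclei (405 nm excitation, 500-530 nm emission) measured by plate-scanning imager after 48 hr compound exposure at 37 C; re-replication scored as increased number of nuclei with elevated intensity.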
ELG1 repair inh = qHTS screen for small molecules that inhibit ELG1-dependent DNA repair in human embryonic kidney (HEK293T) cells expressing luciferase-tagged ELG1; AID 504467, 2011; 330,000 compounds, 2.3% hits; HEK293T ELG1-luciferase reporter, luminescence, 16 h; DNA damage induced by 5-fluorouridine; Potency, µM (series often up to 46.1 µM), for inactives: top-dose activity change, negative = inhibition, usual class: inhibitors; also: % is scaled to controls: 0 for no effect and ±100 for the full control effect; nearly all actives have a fitted effect of over 55% in size
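Luminescence from the luciferase reporter, measured 30 min after ONE-Glo reagent at room temperature, was the read-out. Beforehand, 2,000 cells per well were exposed for 16 hr at 37 °C to 5-fluorouridine together with compound or vehicle.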
* hit, by the source's call; ! = not confirmed by another sample; [ ] = another dose, or the depositor's remark. Calls follow the shape of the dose curve; as a rule, active = well fitted curve in the direction sought with a large enough effect; inconclusive = small, poorly fitted or top-dose-only effect, or another doubt; inactive = no such curve, though single readings can be large; an effect the other way counts as inactive or inconclusive. Potency is read from the fitted curve at half-maximal effect.

What do the screens show for `Cn1nccc1C(=O)NCc1ccc2c(c1)CCN2C(=O)c1ccc(Cl)cc1`?
KB-3-1 cytotox: inactive; KB-V1 MDR tox: inactive

How did O=c1[nH]c2ccc(NCc3ccccc3OCc3ccc(Cl)cc3)cc2[nH]1 do in these assays?
KB-3-1 cytotox: inconclusive; MCF10A rerep: 7.1%; KB-V1 MDR tox: inactive; SW480 rereplic: inconclusive; ELG1 repair inh: 8.2µM*

Results for C(=N\Nc1nc(N2CCCC2)nc(N2CCCC2)n1)/c1cccnc1 ?
KB-3-1 cytotox: inactive; MCF10A rerep: 3.3%; KB-V1 MDR tox: inactive; SW480 rereplic: 0.7%; ELG1 repair inh: 3.6%

How did CCOC(=O)Cn1c(=O)n(-c2ccc(Cl)cc2)c2nc(-c3ccc(Cl)cc3)nc(C(N)=O)c21 do in these assays?
KB-3-1 cytotox: inactive; KB-V1 MDR tox: inactive

Results for CSc1ncccc1C(=O)OCC(=O)Nc1ccc(S(=O)(=O)N2CCCC2)cc1 ?
KB-3-1 cytotox: inactive; MCF10A rerep: -1.1%; KB-V1 MDR tox: inactive; SW480 rereplic: -4.9%; ELG1 repair inh: -4.2%

Results for CC(=O)NC(C)(c1ccccc1)c1nc(-c2cccc(C#N)c2)cs1 (centres undefined) ?
KB-3-1 cytotox: inactive; KB-V1 MDR tox: inactive

How did Cc1ccc(-n2c(SCc3nc4ccccc4[nH]3)nnc2-c2ccncc2)cc1 do in these assays?
KB-3-1 cytotox: inactive; MCF10A rerep: 2.7%; KB-V1 MDR tox: inactive; SW480 rereplic: 1.7%; ELG1 repair inh: -3.1%

How did CCc1nnc(SC(C)C(=O)Nc2nccs2)n1C (centres undefined) do in these assays?
KB-3-1 cytotox: inactive; MCF10A rerep: -33.5%; KB-V1 MDR tox: inactive; SW480 rereplic: -4.4%; ELG1 repair inh: 1.5%

How did CCOc1ccc2c(c1)nc(SCC(=O)c1ccc(Br)s1)n2C do in these assays?
KB-3-1 cytotox: inconclusive; MCF10A rerep: 75.7%; KB-V1 MDR tox: 18.4µM*; SW480 rereplic: inconclusive; ELG1 repair inh: 6.1%

What do the screens show for `COc1ccc(-c2cc3nc(C)n(N)c(=O)c3s2)cc1`?
KB-3-1 cytotox: inconclusive; MCF10A rerep: 8.7%; KB-V1 MDR tox: 4.61µM*; SW480 rereplic: -9.6%; ELG1 repair inh: inconclusive

Results for CCOC(=O)CCn1nc(-c2ccc(Cl)cc2)cc1N ?
KB-3-1 cytotox: 20.6µM*; MCF10A rerep: 3.7%; KB-V1 MDR tox: inconclusive; SW480 rereplic: 1.8%; ELG1 repair inh: inconclusive

Results for CCCCCc1c(-c2ccc(F)cc2F)ncn1CCc1ccccc1OC ?
KB-3-1 cytotox: inconclusive; KB-V1 MDR tox: 13µM*

Results for CCCN(CCC)c1nc(Cl)nc(NCCN2CCOCC2)n1 ?
KB-3-1 cytotox: inactive; MCF10A rerep: -3.5%; KB-V1 MDR tox: inactive; SW480 rereplic: -4.1%; ELG1 repair inh: 23.1µM*

What do the screens show for `Cc1ccc(N2CC(=O)Nc3c(sc4nc(C)cc(C)c34)C2=O)cc1`?
KB-3-1 cytotox: inactive; MCF10A rerep: 1.6%; KB-V1 MDR tox: inactive; SW480 rereplic: 1.5%; ELG1 repair inh: 23.1µM*

What do the screens show for `CCN(CC)c1ccc(S(=O)(=O)N2CCCCC2)cc1NC(=O)CSCc1c(C)noc1C`?
KB-3-1 cytotox: 23.1µM*; MCF10A rerep: 29.0%; KB-V1 MDR tox: inactive; SW480 rereplic: 0.6%

What do the screens show for `c1ccc(CN(Cc2ccccc2)C(c2ccnc3ccccc23)c2nnnn2-c2ccc3c(c2)OCCO3)cc1` (centres undefined)?
KB-3-1 cytotox: inconclusive; KB-V1 MDR tox: 18.4µM*

How did COCCCn1c(C(=O)NC2CCCCC2C)cc2c(=O)n3cccc(C)c3nc21 (centres undefined) do in these assays?
KB-3-1 cytotox: inactive; MCF10A rerep: inconclusive; KB-V1 MDR tox: inactive; SW480 rereplic: -8.2%; ELG1 repair inh: 13µM*

Results for Cc1cc(NC(=O)c2ccc(Cl)cc2)no1 ?
KB-3-1 cytotox: inactive; MCF10A rerep: 6.2%; KB-V1 MDR tox: inactive; SW480 rereplic: -10.0%; ELG1 repair inh: inconclusive

What do the screens show for `CN(Cc1nc(-c2ccncc2)no1)S(=O)(=O)c1ccc(Br)cc1`?
KB-3-1 cytotox: inactive; MCF10A rerep: -4.7%; KB-V1 MDR tox: 14.6µM*; SW480 rereplic: -4.8%; ELG1 repair inh: -11.5%

Results for O=C1C(Cl)=C(NCCc2ccccc2)C(=O)c2ccccc21 ?
KB-3-1 cytotox: inconclusive; MCF10A rerep: inconclusive; KB-V1 MDR tox: inconclusive; SW480 rereplic: 5.17µM*

Results for O=[N+]([O-])c1ccc(-c2nc(-c3ccncc3)no2)cc1 ?
KB-3-1 cytotox: inactive; MCF10A rerep: -8.6%; KB-V1 MDR tox: 18.4µM*; SW480 rereplic: 2.3%; ELG1 repair inh: inconclusive

How did COCCCNC(=O)c1c(N)n(/N=C/c2cccnc2)c2nc3ccccc3nc12 do in these assays?
KB-3-1 cytotox: inactive; MCF10A rerep: inconclusive; KB-V1 MDR tox: inactive; SW480 rereplic: inconclusive; ELG1 repair inh: inconclusive

Results for Cc1sc2ncnc(NCc3ccccc3)c2c1C ?
KB-3-1 cytotox: 23.1µM*; MCF10A rerep: 14.4%; KB-V1 MDR tox: inconclusive; SW480 rereplic: 1.8%; ELG1 repair inh: inconclusive

Results for O=c1[nH]c(SCc2ccccc2Cl)nc2c1CCC2 ?
KB-3-1 cytotox: inactive; MCF10A rerep: 18.1%; KB-V1 MDR tox: inactive; SW480 rereplic: -3.5%; ELG1 repair inh: 12.5%

Results for CC(=O)N1CCN(c2ccc(NCc3ccc(Br)o3)cc2)CC1 ?
KB-3-1 cytotox: inactive; MCF10A rerep: -3.4%; KB-V1 MDR tox: inactive; SW480 rereplic: -1.3%; ELG1 repair inh: 0.9%

What do the screens show for `Cc1cc(C(=O)N2CCN(c3ccc([N+](=O)[O-])cc3)CC2)co1`?
KB-3-1 cytotox: inactive; MCF10A rerep: 3.2%; KB-V1 MDR tox: inactive; SW480 rereplic: 3.1%; ELG1 repair inh: -8.2%

What do the screens show for `CSc1ccccc1NS(=O)(=O)c1ccc2c(c1)OCCO2`?
KB-3-1 cytotox: inactive; MCF10A rerep: 6.9%; KB-V1 MDR tox: 20.6µM*; SW480 rereplic: -8.6%; ELG1 repair inh: -0.5%

Results for Brc1ccc2c(c1)-c1ccccc1C1=NCCN12 ?
KB-3-1 cytotox: inconclusive; KB-V1 MDR tox: 10.3µM*

How did O=C(NCCCN1CCOCC1)C(=O)N/N=C/c1c2ccccc2cc2ccccc12 do in these assays?
KB-3-1 cytotox: 5.8µM*; MCF10A rerep: inconclusive; KB-V1 MDR tox: 10.3µM*; SW480 rereplic: 23.1µM*; ELG1 repair inh: inconclusive

How did O=C(CCCCCCN1C(=O)c2ccccc2C1=O)Nc1nccs1 do in these assays?
KB-3-1 cytotox: inactive; MCF10A rerep: -4.6%; KB-V1 MDR tox: inconclusive; SW480 rereplic: -2.7%[9.22 µM]; ELG1 repair inh: 16.4µM*

Bioassay records: PubChem, National Center for Advancing Translational Sciences (NCATS)
